These results are taken from PubChem BioAssay.

Active and inactive are the calls of the source.

One test addresses Albumin (Bos taurus) (UniProt P02769). Kind of test: bovine serum albumin binders on microarray, profiling panel, artefact control for SMM control protein annotation, biochemical, small-molecule microarray, Alexa647 label, 635/667 nm fluorescence (AID 1118).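 Also: score merges 667 nm emission intensity and signal-to-noise per printed compound spot.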 The note with it: BSA-A647 binding, fluorescence 635 nm, higher = more signal.
Test [1] can be described thus: small-molecule microarray binders of probe aXIP, primary screen, biochemical, NeuroSMM set, 635/667 nm fluorescence (AID 1119).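 Also: probe is the protein aXip251-270 applied at 1 µg/mL to compound-printed slides; binding of probe to printed compounds measured as 667 nm fluorescence plus signal to noise.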 The following applies: higher = more signal, called active from +8 up or from −8 down.
A short description of test [2]: small-molecule binders of probe aNOTCH3, primary screen, biochemical, small-molecule microarray, 635/667 nm fluorescence (AID 1120).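 Also: probe is a biotin-tagged antibody raised against NOTCH3 rather than NOTCH3 protein; score merges spot fluorescence near 667 nm with spot signal to noise.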 The note with it: higher = more signal.
Test [3] in a line: small-molecule binders of probe aNOTCH2, primary screen, biochemical, small-molecule microarray, 635/667 nm fluorescence (AID 1121).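 Also: score merges feature fluorescence read at 667 nm with its signal to noise.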 The following applies: higher = more signal.
Test [4] addresses Carbonic anhydrase 2 (Homo sapiens) (UniProt P00918). Kind of test: CAII small-molecule binders, profiling panel, biochemical, small-molecule microarray, Alexa647-labelled CAII (AID 1122). The note with it: CAII-A647 binding fluorescence, higher = more signal.
Test [5] in a line: COS7 lysate on small-molecule microarray, probe aHis, 635 nm (AID 1123).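 Also: z-score combines 667nm fluorescence intensity with signal-to-noise per printed compound spot.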 The note with it: COS7 cell lysate, fluorescence, higher = more signal.
Test [6] in a line: compound binding in COS7 lysate, probe aLAP1, primary screen, cell lysate, small-molecule microarray (AID 1124).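 Also: lysate comes from COS7 cells expressing LAP1 and is applied at 0.3 µg/mL; score merges spot fluorescence near 667 nm with signal-to-noise over triplicate slides.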 The following applies: probe aLAP1, fluorescence, higher = more signal.
The subject of another test is Sam68 (KHDRBS1). As to the kind of experiment: Sam68 small-molecule binders, primary screen, biochemical, small-molecule microarray, 635 nm fluorescence (AID 1125).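 Also: score merges 667 nm channel intensity with signal to noise over triplicate slides.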 The note with it: small-molecule microarray binding, higher = more signal.
The subject of test [7] is Chordin-like protein 2 (CHRDL2). As to the kind of experiment: CHRDL2 small-molecule binders, primary screen, biochemical, small-molecule microarray, 635 nm fluorescence (AID 1126).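 Also: printed compound slides probed with Chrdl2 protein at 4 µg/mL for 1 h at 4 C; score merges 667 nm emission intensity with signal to noise over three replicate slides.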 The note with it: small-molecule microarray binding, fluorescence 635 nm; higher = more signal.
The target of test [8] is Concanavalin-A (Canavalia ensiformis) (UniProt P02866). As to the kind of experiment: ConA small-molecule binders, primary screen, artefact control for SMM control protein annotation, biochemical, small-molecule microarray, Alexa647 label, 635 nm (AID 1127).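 Also: z combines 667 nm emission intensity with signal-to-noise across three replicate slides.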 The note with it: ConA-A647 binding fluorescence, higher = more signal.
Chain of Concanavalin-A (Canavalia ensiformis) (P02866 whole entry, looked up): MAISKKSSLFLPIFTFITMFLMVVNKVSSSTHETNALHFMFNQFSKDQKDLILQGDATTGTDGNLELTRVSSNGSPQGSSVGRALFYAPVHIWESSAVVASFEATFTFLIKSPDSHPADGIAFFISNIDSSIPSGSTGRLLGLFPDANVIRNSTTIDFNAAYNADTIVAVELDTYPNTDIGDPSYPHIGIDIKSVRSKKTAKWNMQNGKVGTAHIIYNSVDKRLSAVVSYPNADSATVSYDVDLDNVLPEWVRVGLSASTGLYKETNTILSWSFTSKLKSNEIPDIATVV

Chain of Albumin (Bos taurus) (P02769 whole entry, looked up): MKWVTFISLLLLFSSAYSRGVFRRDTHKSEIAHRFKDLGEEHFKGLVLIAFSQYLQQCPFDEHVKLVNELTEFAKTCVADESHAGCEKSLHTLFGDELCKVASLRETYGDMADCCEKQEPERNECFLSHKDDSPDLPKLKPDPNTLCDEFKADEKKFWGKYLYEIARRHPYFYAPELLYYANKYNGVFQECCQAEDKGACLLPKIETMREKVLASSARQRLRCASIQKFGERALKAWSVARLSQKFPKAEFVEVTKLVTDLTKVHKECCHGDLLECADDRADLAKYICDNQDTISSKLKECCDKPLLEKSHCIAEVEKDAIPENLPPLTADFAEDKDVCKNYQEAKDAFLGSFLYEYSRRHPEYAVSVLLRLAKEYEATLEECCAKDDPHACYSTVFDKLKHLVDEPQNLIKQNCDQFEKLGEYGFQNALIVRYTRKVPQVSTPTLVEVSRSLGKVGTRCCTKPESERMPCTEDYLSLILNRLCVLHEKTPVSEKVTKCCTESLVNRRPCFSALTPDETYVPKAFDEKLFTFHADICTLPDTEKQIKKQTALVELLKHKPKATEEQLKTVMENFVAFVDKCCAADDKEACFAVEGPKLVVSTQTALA

Turning to `Cc1ccc(S[C@]2(C(=O)NCCCN(C)C)CC(=O)N(C3Cc4ccccc4C3)[C@@H]2c2ccc(CO)cc2I)cc1`, the composite z-score in the test with Albumin (Bos taurus) was 0.827; in test [2] it was -0.0569; in [3] it was -0.18; in [4] it was 0.715; in [5], 0.83; in test [6], -0.312. In addition, the values for the composite z-score (in the test with Sam68 (KHDRBS1); in test [7]; in test [8]) were 0.125, -0.745 and 0.441, respectively. Besides, the composite Z-score in [1] was 0.42 (inactive).

On to `C=C(COC)/C(=C/C[C@H](OC(C)=O)c1ccccc1OCCO)c1cc(C(=O)OC)ccc1OC`, for which the composite z-score with Albumin (Bos taurus) is 0.524; in test [2], -0.129; in test [3], -0.113; in test [4], 0.467; in test [5] it was 1.82; in [6] it was -0.175. In addition, the composite z-score is 0.44 in the test on Sam68 (KHDRBS1), -0.152 in [7] and 0.362 in test [8]. In addition, the composite Z-score in [1] was 0.131 (inactive).

In the case of `[N-]=[N+]=Nc1ccccc1C[C@@]1(C(=O)NCc2ccccc2)N=C(c2ccc(OCCCO)cc2)O[C@@H]1c1ccccc1N=[N+]=[N-]`, the composite z-score is 0.913 with Albumin (Bos taurus); 0.467 in [2]; -0.0211 in [3]; 0.398 in [4]; 1.99 in [5]; -0.136 in test [6]. In addition, the composite z-score in the test on Sam68 (KHDRBS1) was 1.14; in test [7], -0.656; in test [8], 1.12. In test [1], the composite Z-score is 0.605 (inactive).

As to `C=CCC(OC(C)=O)[C@@H]1[C@@H](N(Cc2cccc3ccccc23)C(=O)Cc2ccc(OC)cc2)c2cc(OCCCO)ccc2N1C(=O)Cc1ccc2ccccc2c1` (stereo not given in full), the composite z-score in the test with Albumin (Bos taurus) is -0.0328; in [2], -0.0584; in test [3], -0.159; in test [4], 0.0435; in test [5], 1.17; in test [6] it was 0.078. Moreover, the composite z-score was -0.0489 with Sam68 (KHDRBS1), 0.116 in test [7] and -0.154 in [8]. Further, the composite Z-score in test [1] is 0.181 (inactive).

For `O=C1C=C(c2ccccc2)C(=O)C2=C1CC([C@H]1Oc3ccccc3S(=O)(=O)N3CCC[C@@H]13)=CC2`, the composite z-score with Albumin (Bos taurus) was 0.0895; in [2], -0.0918; in test [3] it was -0.0485; in test [4] it was -0.248; in test [5] it was -0.227; in test [6] it was -0.247. Moreover, the composite z-score with Sam68 (KHDRBS1) was 0.13; in [7], 0.121; in test [8], 0.0457. In addition, the composite Z-score in test [1] is 0.506 (inactive).

As to `CC(C)N1C(=O)C[C@@](C(=O)NCCN2CCOCC2)(c2ccc([N+](=O)[O-])cc2)[C@H]1c1ccc(CO)cc1`, the composite z-score was 0.408 with Albumin (Bos taurus); -0.256 in [2]; -0.0836 in test [3]; 0.642 in test [4]; 2.2 in test [5]; 1.24 in test [6]. Also, the composite z-score is -0.395 in the test on Sam68 (KHDRBS1), -1.26 in test [7] and 0.257 in [8]. The composite Z-score in test [1] is 1.96 (inactive).

As for `COc1ccccc1CN1C(=O)c2ccccc2[C@](Cc2ccccc2I)(C(=O)NCC(C)C)[C@@H]1c1ccc(CO)cc1`, the composite z-score is -0.133 with Albumin (Bos taurus); -0.0693 in test [2]; -0.0241 in test [3]; 0.542 in test [4]; 1.97 in test [5]; 0.675 in [6]. For the same compound, the composite z-score in the test on Sam68 (KHDRBS1) is 0.781; in [7], -0.483; in test [8] it was 0.792. Besides, in test [1], the composite Z-score is 0.688 (inactive).

`C=CCC(OC(C)=O)[C@@H]1[C@@H](N(Cc2cc3ccccc3o2)C(=O)Cc2ccc(OC)cc2)c2cc(OCCCO)ccc2N1C(=O)c1ccc2ccccc2n1` (stereo not given in full): the composite z-score was 0.277 in the test with Albumin (Bos taurus); 0.0642 in test [2]; -0.0303 in test [3]; -0.0176 in test [4]; 0.361 in test [5]; -0.156 in [6]. Besides, the results for the composite z-score (in the test on Sam68 (KHDRBS1); in [7]; in test [8]) were -0.11, 0.498 and 0.0557, respectively. Moreover, the composite Z-score in test [1] is -0.0847 (inactive).

Take `O=C1OCCC=C[C@H]2OC34C=CCN(c5ccc6ccccc6c5)C(=O)[C@H]3N(CCO)C(=O)[C@@H]4C12` (stereo not given in full): the composite z-score in the test with Albumin (Bos taurus) was -0.594; in test [2], -0.571; in test [3], -0.445; in [4] it was 0.368; in test [5] it was -0.237; in [6], -0.162. Also, the composite z-score in the test with Sam68 (KHDRBS1) was -0.362; in test [7], -0.976; in [8], -0.403. Moreover, in test [1], the composite Z-score was 0.465 (inactive).

On to `CC(C)C[C@H]1NC(=O)C([C@@H](C)OCc2ccccc2)NC(=O)[C@@]23C(=O)N[C@@H](Cc4ccccc4)C2[C@H](C)[C@@]2(C)O[C@H]2C3/C=C/C/C=C\CNC1=O` (stereo not given in full), for which the composite z-score with Albumin (Bos taurus) was 0.616; in test [2], 0.2; in test [3] it was -0.0148; in test [4] it was 0.412; in [5], 1.51; in [6], 0.653. In addition, the composite z-score with Sam68 (KHDRBS1) worked out at 1.3; in [7], 0.736; in test [8], 0.234. In test [1], the composite Z-score is 0.0578 (inactive).

Take `CN(C)C(=O)[C@]1(Cc2ccccc2)N=C(c2ccc(OCCCO)cc2)O[C@@H]1c1ccccc1CN=[N+]=[N-]`: the composite z-score turned out to be 0.981 in the test with Albumin (Bos taurus); 0.34 in test [2]; 0.0488 in [3]; 0.582 in test [4]; 2.63 in [5]; 0.407 in test [6]. Also, the composite z-score is 1.31 in the test with Sam68 (KHDRBS1), -0.321 in test [7] and 0.922 in test [8]. For the same compound, the composite Z-score in [1] is 0.0333 (inactive).

With `COCCOC(=O)N1C(=O)[C@@]2(c3cc(C#Cc4ccc(OC)cc4)ccc31)[C@H](c1ccc(OCCO)cc1)N1[C@H](c3ccccc3)[C@H](c3ccccc3)OC(=O)[C@H]1[C@@H]2C(=O)NC[C@H](O)c1ccccc1`, the composite z-score with Albumin (Bos taurus) was determined as 0.314; in test [2], 0.154; in test [3], 0.0022; in [4] it was 0.471; in test [5] it was 0.575; in test [6] it was 0.511. The composite z-score with Sam68 (KHDRBS1) was 1.3; in test [7], 0.311; in test [8], 1.16. For the same compound, the composite Z-score in test [1] was 0.217 (inactive).

In the case of `NC(=O)N1C(=O)C2C(C1=O)C1C=C(CCCO)C2C(C2CC2)N1Cc1sc2ccccc2c1Cl` (stereo not given), the composite z-score is 0.758 with Albumin (Bos taurus); -0.0362 in test [2]; -0.15 in test [3]; 0.616 in test [4]; 1.19 in test [5]; 0.979 in [6]. Besides, the composite z-score is 1.15 with Sam68 (KHDRBS1), -0.0285 in [7] and 1.11 in test [8]. Moreover, the composite Z-score in test [1] was 0.121 (inactive).

In the case of `COc1cc(C(O)C2C=CC3C(=O)N(c4ccccc4)C(=O)C3N2Nc2ccccc2)cc(OC)c1OC` (stereo not given), the composite z-score with Albumin (Bos taurus) is 0.993; in test [2], 0.416; in [3], -0.0742; in test [4], 0.573; in [5], 2.89; in [6] it was 0.496. The composite z-score in the test with Sam68 (KHDRBS1) was 1.31; in test [7] it was -0.872; in [8], 1.15. The composite Z-score in [1] was 0.328 (inactive).
